Assay outcomes from PubChem BioAssay.
This is a sample that favours compounds with a hit; in the whole collection about 3.9% have one here.
TWEAK Fn14 block: inhibitors of TWEAK-Fn14 interaction signaling; 2% of 360,000 active; TWEAK-stimulated Fn14 reporter cells, luciferase luminescence, 8 h; inhibition, % at 10 µM; in the data active means inhibition above about 50%
HIF-2a inh: blocks HIF-2a reporter activity. 786-0 RCC cells HIF-2a reporter, luciferase luminescence, overnight. inhibition, % at 18.8 µM. 0.72% of 360,000 active;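 active means inhibition of the luminescence signal of 40% or more relative to plate controls, in a single-dose primary screen at 18.75 µM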
TROY NFkB inh: blocks TROY-dependent signaling in reporter cells. Q293 LMP1-TROYcd NF-kB luciferase reporter, 4 h. inhibition, % at 10 µM. AID 1347056. 0.98% of 360,000 active;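 active means compounds whose plate-normalised and pattern-corrected inhibition of the luciferase reporter signal at the single screening dose is 50% or more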
CF NFkB block: blocks PAF-induced NF-kB reporter in cystic fibrosis cells. KKLEB NF-kB-GFP reporter, GFP fluorescence overnight. AID 588850. 0.86% of 360,000 active. inhibition, % at 5 µM;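 active means at least 50% inhibition at 5 µM, scaled per plate between neutral and stimulator controls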;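 further: PAF is a Pseudomonas aeruginosa culture filtrate used as stimulus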
KKLEB tox: reduces viability of KKLEB cystic fibrosis airway cells | 0.36% of 360,000 active | KKLEB CF airway cells viability, ATPlite luminescence, overnight; active compounds read low; cells stimulated with P. aeruginosa culture filtrate | activity change (cytotoxicity), % at 5 µM;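 active means corrected activity change at or below -50% at 5 µM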
Peg3 prom inh: Peg3 promoter activity inhibition; AID 588405; inhibition, % at 20 µM; 1.7% of 360,000 active; HeLa PEG-Prom luciferase reporter, luminescence, overnight;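 active means inhibition of at least 50% at 20 µM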
A number is an active result; . = inactive; / = no result given.

SMILES	TWEAK Fn14 block	HIF-2a inh	TROY NFkB inh	CF NFkB block	KKLEB tox	Peg3 prom inh
CN(C(=O)c1cn2ccccc2n1)c1c(N)n(Cc2ccccc2)c(=O)[nH]c1=O	.	.	.	.	.	.
O=C(CSCc1ccccc1)NNC(=S)Nc1cccc(Cl)c1Cl	64	.	/	.	.	.
Cc1cccc(-n2nnc3cnn(C)c3c2=O)c1	.	.	.	.	.	.
COc1ccccc1N(C)S(=O)(=O)c1ccc(C(=O)Nc2ccc3nc(C)sc3c2)cc1	.	.	50	.	.	.
Cc1ccc(C(=O)CC(=O)c2ccccc2C)c(O)c1	.	.	.	.	.	.
CC(Oc1ccc(C(C)(C)C)cc1)c1ccnc2nc(/N=C/N(C)C)nn12 (configuration not stated)	.	.	.	.	.	.
CN1CCN(c2ccc(NC(=S)NC(=O)c3cccc4ccccc34)cc2)CC1	.	.	.	.	.	69.5
c1ccc(-n2cnc3cc(NCc4cccs4)ccc32)cc1	93	.	83	.	.	.
CCOc1ccccc1NC(=O)c1csc(C)c1C	.	.	.	.	.	.
COCCN(CC(=O)Nc1cccc(C)c1C)C(=O)c1oc2c(Cl)cccc2c1C	.	.	.	.	.	51.5
COc1cccc(/C=N/Nc2nc(N3CCCC3)nc(N3CCCC3)n2)c1O	.	.	.	.	.	.
O=C(NC(c1ccc(Cl)cc1)c1cccnc1)C1CCN(CCOc2ccc(Cl)cc2Cl)CC1 (configuration not stated)	.	.	.	.	.	62.5
O=C(CCCC(=O)N(c1ccc2c(c1)OCCO2)C(C(=O)NC1CCCCC1)c1ccc(Cl)cc1)Nc1ccccn1 (configuration not stated)	63	.	.	.	.	.
N=c1n(Cc2ccccc2)c2ccccc2n1CC(O)COc1ccccc1 (configuration not stated)	.	.	.	.	.	71
CCOC(=O)C1=C(Cn2cnc3ccccc32)NC(=O)NC1c1cc(C)ccc1C (configuration not stated)	.	.	51.9	.	.	.
O=c1[nH]c(CSc2ccccn2)nc2c1oc1ccccc12	65	.	.	.	.	.
Cn1ncc2c(Nc3ccccc3Br)ncnc21	.	.	.	.	.	.
O=[N+]([O-])c1ccc(/C=C/c2ccc3ccccc3n2)cc1	60	.	55	.	.	.
Cn1cc(CN2CCCC(CO)(Cc3cccc(Cl)c3)C2)cn1 (configuration not stated)	.	.	.	.	.	.
Cc1[nH]c2ccccc2c1C(=O)CSc1nc2ncc(Cl)cc2[nH]1	.	.	.	.	.	115
COc1ccc(-c2noc(CCC(=O)O)n2)cc1	.	.	.	.	.	.
CCCn1c(=N)n(CC(=O)c2ccc([N+](=O)[O-])cc2)c2ccccc21	.	.	.	.	.	59.6
Cc1cc(C)n(-c2ccc(C(=O)Nc3ccc4c(c3)OCCO4)cc2)n1	.	.	.	.	.	.
O=C(O)c1ccc(-n2c(O)c(C=C3N=c4ccccc4=N3)sc2=S)cc1	54	.	.	.	.	.
Cc1cc(Nc2ccccc2)nc(N2CCOCC2)n1	.	.	.	.	.	.
SMILES	TWEAK Fn14 block	HIF-2a inh	TROY NFkB inh	CF NFkB block	KKLEB tox	Peg3 prom inh
CCCc1nc(SCC(=O)N2CCC(Cc3ccccc3)CC2)c2c(=O)n(C)c(=O)n(C)c2n1	61	.	83	.	.	99
O=C(c1cccs1)C1CCCN(Cc2nc(Cc3ccccc3F)no2)C1 (configuration not stated)	.	.	.	.	.	.
CCCCCn1c(N2CCC(Cc3ccccc3)CC2)nc2c1c(=O)[nH]c(=O)n2C	.	.	.	.	.	64
O=C(CCCn1c(=S)[nH]c2ccsc2c1=O)Nc1ccc(F)cc1	.	.	.	.	.	.
CCC(=O)N1CCc2cc(S(=O)(=O)CCC(=O)NCc3ccco3)ccc21	101	.	.	.	.	.
COc1ccc(C(=O)Nc2cc(C)c3c(=O)oc4ccccc4c3n2)cc1	.	.	.	.	.	.
CN(C)C(=O)C#Cc1ccccc1	.	.	.	.	.	.
O=C(O)c1ccc(N=Nc2c(O)ccc3ncccc23)cc1	59	.	.	.	.	.
CCn1c(/C=C/c2ccc(O)c(O)c2)nc2ccccc2c1=O	.	.	.	.	.	.
O=C(Cc1ccc(F)cc1)N[C@@H]1c2ccccc2CC[C@H]1OCc1ccccc1	.	.	.	.	.	.
CCOc1ncccc1C(=O)OCC(=O)N(CC(C)C)C1CCS(=O)(=O)C1 (configuration not stated)	.	.	.	.	.	.
COc1cccc(/C=N/NC(N)=S)c1OCc1ccccc1Cl	.	.	.	.	.	.
COc1cccc2c1C(=O)O/C2=C/c1ccc2c(c1)OCO2	63	.	.	.	-73	.
O=C(CSc1nnc(Nc2ccccc2)s1)Nc1cccc(S(=O)(=O)N2CCCCC2)c1	51	.	.	.	.	.
O=c1[nH]c(=O)c2cc([N+](=O)[O-])cc([N+](=O)[O-])c2[nH]1	.	.	68	.	.	.
CCC(=O)c1ccc2c(c1)N(CCCN(C)C)c1ccccc1S2	.	.	.	.	.	.
C[C@@H]1CN([C@@H](C)CO)C(=O)Cc2cc(NC(=O)Nc3ccc(C(F)(F)F)cc3)ccc2O[C@@H]1CN(C)S(=O)(=O)c1ccc(Cl)cc1	.	.	.	.	.	60
O=S1(=O)CCOCCCN1Cc1ccc(Cl)cc1	.	.	.	.	.	.
CCOC(=O)CC1CCCCN1C(=O)c1cc(COc2cccc3cnccc23)on1 (configuration not stated)	62	.	.	.	.	.
NNC(=O)c1[nH]c2ccccc2c1-c1ccccc1	.	.	.	.	.	.
CCN1C(=NCc2ccc(OC)cc2)N[C@@H](c2ccccc2)C(C(=O)OC)=C1C	.	.	.	.	.	.
O=C(O)c1ccc(-n2cc(-c3cc4ccccc4oc3=O)[nH]c2=S)cc1	73.1	.	72.4	.	.	.
Cc1ccc(S(=O)(=O)Cc2ccc(C(=O)NCCCN3CCN(C)CC3)o2)cc1	84.4	.	75.8	.	.	.
CCC1CCCCN1C(=O)CCCOc1ccccc1 (configuration not stated)	50	.	50	.	.	.
CC1CCCC(NC(=O)CSC2CCCCC2)C1C (configuration not stated)	.	.	.	.	.	.
Cc1cccc(Nc2nc(-c3ccc4c(c3)OCCO4)cs2)c1	69.6	.	66.0	.	.	.
Cc1cc(=O)oc2cc(OCC(=O)Nc3nnc(C(C)C)s3)ccc12	77	.	.	.	.	.
O=C(CN1C(=O)NC2(CCc3ccccc3C2)C1=O)NCc1ccco1 (configuration not stated)	.	.	.	.	.	.
N#Cc1ccccc1Sc1ccccc1C(=O)OCC(=O)NC12CC3CC(CC(C3)C1)C2	63	.	.	.	.	.
